Apoferritin bind = candidate novel general anesthetic via apoferritin binding. actives 0.074% (n = 350,000). P02791. Potency, µM (top dose mostly 77.5 µM), for the others: at the top dose activity change, negative = displacement, most hits filed as inhibitors. apoferritin/1-aminoanthracene competitive binding, fluorescence; further: potency means the concentration at half of the fitted maximal effect; on the % scale 0 is the no-effect control and ±100 the full control effect; nearly all actives have a fitted effect of over 20% in size
Target sequence (P02791 2-175 limits assumed): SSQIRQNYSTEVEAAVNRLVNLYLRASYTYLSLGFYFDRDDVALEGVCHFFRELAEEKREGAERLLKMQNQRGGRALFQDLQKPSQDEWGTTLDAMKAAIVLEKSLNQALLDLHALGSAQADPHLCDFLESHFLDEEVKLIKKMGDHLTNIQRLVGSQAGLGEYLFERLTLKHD
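Apoferritin-based anesthetic binding model; compound displacement of fluorescent 1-AMA measured as endpoint fluorescence after 10 minutes at room temperature, scaled to free-ligand and complex controls.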
mIDH1 inhibitor = inhibitors of human mutant IDH1 R132H; Potency, µM (top dose mostly 76.6 µM), for inactives: top-dose activity change, negative = inhibition, hits mostly inhibitors; O75874; actives 0.093% (n = 390,000); IDH1-R132H enzyme, NADPH consumption, diaphorase/resazurin fluorescence; further: potency means the concentration at half of the fitted maximal effect; on the % scale 0 is the no-effect control and ±100 the full control effect; nearly all actives have a fitted effect of over 65% in size
Target sequence (O75874 whole entry R132H, stated change not applied): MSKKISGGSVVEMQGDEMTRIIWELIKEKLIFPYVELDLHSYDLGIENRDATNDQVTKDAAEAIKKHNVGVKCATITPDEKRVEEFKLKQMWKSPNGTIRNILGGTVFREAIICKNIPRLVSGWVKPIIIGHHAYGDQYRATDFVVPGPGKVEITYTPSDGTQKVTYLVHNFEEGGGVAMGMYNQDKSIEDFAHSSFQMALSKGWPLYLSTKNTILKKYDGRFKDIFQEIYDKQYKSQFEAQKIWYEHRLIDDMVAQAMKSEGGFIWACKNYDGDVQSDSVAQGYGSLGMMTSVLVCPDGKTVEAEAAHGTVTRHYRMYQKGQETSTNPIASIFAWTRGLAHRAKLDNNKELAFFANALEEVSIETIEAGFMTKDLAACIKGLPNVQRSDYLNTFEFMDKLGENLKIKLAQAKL
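IDH1-R132H (0.5 ug/mL) preincubated 30 min with compound, then NADPH (0.016 mM) and alpha-KG (2 mM) added; 80 min at RT, pH 7.5. Remaining NADPH coupled via diaphorase/resazurin to fluorescence (540/590 nm); concentration-response curves normalized to no-enzyme control.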
Nrf2 inh = blocks Nrf2 signaling; A549 ARE-Fluc reporter, luciferase luminescence, 18-24 h; Potency, µM (highest dose often 46 µM), without a hit: at the top dose activity change, negative = inhibition, actives largely listed as inhibitors; actives 2.1% (n = 360,000); further: potency means the concentration at half of the fitted maximal effect; on the % scale 0 is the no-effect control and ±100 the full control effect; nearly all actives have a fitted effect of over 60% in size
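Nrf2 function is reported as luminescence of an ARE-controlled luciferase in A549 cells. Compounds were tested at several concentrations, and a CellTiter-Fluor read on the same wells flagged cytotoxicity.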
A549 viability = counter-screen for Nrf2 inhibitors: cytotoxicity in A549 cells; A549 ARE-Fluc cells, CellTiter-Fluor viability, 18-24 h; Potency, µM (highest dose often 46 µM), for the others: at the top dose activity change, negative = cytotoxicity, hits mostly inhibitors; actives 0.16% (n = 390,000); further: potency means the concentration at half of the fitted maximal effect; on the % scale 0 is the no-effect control and ±100 the full control effect
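A549 ARE_Fluc cells in 5% FBS OPTI-MEM were exposed to compounds in concentration-response for 18-24 h at 37 deg C. Viability was read by CellTiter-Fluor fluorescence (Ex 405/Em 525) after 30 min, before the luciferase read.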
Giardia kill = Giardia lamblia killing. actives 0.15% (n = 340,000). Giardia lamblia trophozoite viability. AID 540267. activity change, % at 7.66 µM, hits read low; in the data active means activity change below about -80%; inconclusive means between about -30% and that limit;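 further: parasites exposed to compound for two days anaerobically before the ATP read; on the % scale 0 is the no-effect control and ±100 the full control effect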
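Media and compound were dispensed first, then trophozoites at 100 cells/well; plates sat 48 hrs at 37 deg C without oxygen before ATP luminescence reagent was added and read after 15-30 min at room temperature.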
Nrf2 ARE act = activators of Nrf2 (ARE) signaling. AREc32 ARE-luciferase reporter (MCF7-derived line), luminescence, 24 h. Potency, µM (highest dose often 46.1 µM), for the others: at the highest dose activation, most hits filed as activators. actives 0.31% (n = 410,000); further: potency means the concentration at half of the fitted maximal effect; % of control where 0% means no effect; nearly all actives have a fitted effect of over 65% in size
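ARE activation measured as luciferase luminescence (Steady-Glo, 30 min RT) in AREc32_Fluc cells after 24 hr compound exposure at 37 deg C, 5% CO2; cells seeded overnight at 1000/well in OPTI-MEM, 5% FBS.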
* = called active by the depositor; ? = inconclusive; / = no result given; ! = not confirmed by another sample; [ ] = another dose, or the depositor's remark. The list is not random: actives were taken first. Their share in the collection is about 2.3%. Unless noted, the call rests on the fitted dose curve; in most records, active means well fitted curve in the direction sought with a large enough effect; inconclusive means small, poorly fitted or top-dose-only effect, or another doubt; inactive means no such curve, though single readings can be large; an effect the other way counts as inactive or inconclusive.

SMILES	Apoferritin bind	mIDH1 inhibitor	Nrf2 inh	A549 viability	Giardia kill	Nrf2 ARE act
Cc1ccc(C)c(/C=N/Nc2ccccn2)c1	-9.0%	3.7%	?	1.0%	-6.5	8.91µM*
CCN(CC)S(=O)(=O)c1cc(NC(=O)C2CC(=O)N(Cc3ccccc3)C2)ccc1Cl (configuration not stated)	/	-11.3%	18.4µM*	-11.3%	-16.6	0.4%
NC1=C(Cl)C(=O)c2ccccc2C1=O	/	-3.8%	16.4µM*	?	-25.5	-3.2%
CCc1cnc2c(c1SCC(=O)Nc1ccc(C(=O)OC)cc1)c(=O)n(C)c(=O)n2C	1.6%	0.0%	/	-2.0%	/	1.6%
CCc1ccc(C(=O)Nc2nc3ccccc3[nH]2)cc1	-14.3%	-12.6%	?	-13.9%	-93.5*	-1.5%
Cc1cc(C)c(S(=O)(=O)Nc2ccc(-c3ccc(N4CCCCC4)nn3)cc2)c(C)c1	-10.2%	2.6%	/	-7.5%	/	2.3%
CCOc1ccc(CCNC(=O)C2CCN(c3ncnc4c3nc3n4CCCCC3)CC2)cc1	-0.4%	-12.8%	-6.7%	2.6%	/	-0.5%
Oc1ccc(C[C@H]2CNC(=S)N2CC2CCCN2C[C@H](Cc2ccc(O)cc2)N2C[C@H](Cc3ccc(O)cc3)N(CC3CCCCC3)C2=S)cc1 (some centres not stated)	/	-9.3%	13µM*	?	3.2	-3.3%
COc1ccc(CCCc2nnc(SCC(=O)Nc3cc(F)ccc3C)o2)cc1	-0.6%	13.8%	-27.2%	9.3%	/	1.0%
O=C(N/N=C\c1ccc([N+](=O)[O-])o1)c1ccc(O)cc1	-7.2%[29.3 µM]	/	/	/	/	/
Cc1ccc(/C(N)=N/OC(=O)c2cccs2)cc1	-13.2%	4.5%	?	-2.3%	11.9	?
CCOC(=O)N/N=C1/C[C@@H](O)[C@@H](O)[C@@H]2[C@@H]3C(=O)N(C(C)(C)C)C(=O)[C@H]3CC[C@@H]12	2.6%[15.3 µM]	/	/	/	/	/
COc1ccc(CN(C(=O)CSc2nnc(-c3ccccc3F)o2)c2ccc(F)cc2)cc1	48.9%	1.1%	20.6µM*	-6.1%	-10.7	-1.1%
CC1CCN(S(=O)(=O)c2ccc3nc(Nc4cccc(F)c4)ccc3c2)CC1	416.4%	-0.4%	20.6µM*	?	/	-0.3%
CC(C)(C)NS(=O)(=O)c1ccc(NC(=O)C(Sc2ccccc2)c2ccccc2)cc1 (configuration not stated)	-5.0%	-3.8%	9.2µM*	?	-5.7	-0.3%
COc1ccc(-c2nc(NC(=O)c3ccc(OCC(=O)Nc4ccc(F)cc4)c(OC)c3)sc2C)cc1	-9.1%	5.1%	14.6µM*	?	7.1	0.0%
CCn1cc(C(=O)N2CCN(c3cc(Cl)ccc3C)CC2)c(=O)c2cc(S(=O)(=O)N3CCOCC3)ccc21	?	6.1%	20.6µM*	-12.1%	/	-0.7%
Oc1ccc(/C=N\Nc2nncc(-c3ccccc3)n2)cc1	3.9%	-13.3%	?	-14.0%	36.4	7.08µM*
CCCCOC(=O)/C=C\C(=O)OCCCC	4.1%	15.5%	-0.9%	-6.6%	-16.9	-1.4%
N/C(=N\OC(=O)c1ccco1)c1ccccc1	-9.5%	0.6%	?	-15.0%	4.2	17.8µM*
Cc1cc(N2CCN(C(=O)Nc3ccc(F)cc3F)CC2)c2ccccc2n1	5.0%	7.3%	-25.0%	-13.1%	-4.8	2.0%
COc1ccc(-c2cc(C(=O)OCC(=O)NC3CC3)c3ccccc3n2)cc1	/	7.7%	-10.7%	5.4%	12.5	2.8%
Cc1c(C(=O)Nc2ccncc2)sc2nc(-c3ccccc3)cn12	-2.8%	17.3%	10.3µM*	-3.6%	8.9	3.1%
O=C(CCc1ccccc1)NC(c1cccs1)c1cc(Cl)c2cccnc2c1O (configuration not stated)	-15.4%	-2.4%	16.4µM*	?	6.5	-0.6%
CC(=O)OCC(=O)[C@@]1(O)CC[C@H]2[C@@H]3CCC4=CC(=O)C=C[C@]4(C)[C@@]3(F)[C@@H](O)C[C@@]21C	/	10.1%	0.0291µM*	-5.3%	-6.9	-0.9%
SMILES	Apoferritin bind	mIDH1 inhibitor	Nrf2 inh	A549 viability	Giardia kill	Nrf2 ARE act
CCN1C(=O)[C@H]2[C@@H](c3ccc(SC4CCCCC4)cc3)N[C@@](CC(C)C)(C(=O)OC)[C@H]2C1=O	/	-9.2%	20.6µM*	-2.0%	-17.6	-0.7%
Cc1cccc(OCC(=O)OCc2cc(=O)n3nc(C4CCCCC4)sc3n2)c1	15.8µM*	9.3%	?	5.4%	/	0.0%
Cc1cccc(NC(=O)CCc2c(C)nc3c(c(C)nn3C(C)(C)C)c2C)c1C	-8.2%	5.7%	18.4µM*	-9.0%	/	0.4%
CCN(CC)C(=O)C1CCCN(C(=O)c2cc(COc3ccc4ncccc4c3)on2)C1 (configuration not stated)	-10.2%	7.8%	?	1.0%	6.0	1.7%
CSCCC(NS(=O)(=O)c1ccc(Cl)cc1)C(=O)OCC(=O)c1c(C)[nH]c2ccccc12 (configuration not stated)	1.2%	4.8%	18.4µM*	?	-3.3	5.2%
Cc1ccc(NC(=O)C2CCN(c3ncnc4sc(C)c(C)c34)CC2)cc1S(=O)(=O)N(C)C	/	-9.6%	23.1µM*	-16.1%	-9.8	-0.1%
CCC(O)(CC)C(=O)NN(C(=O)CCl)c1ccccc1	-2.1%	1.8%	?	-4.1%	14.7	?
O=C(Nc1nc2ccccc2[nH]1)c1ccccc1F	-5.1%	12.5%	?	12.1%	-89.4*	-1.3%
C=CCN1C(c2ccc(Br)cc2)=CS/C1=C(\C#N)c1nnc(N2CCOCC2)n1-c1ccccc1	/	-9.3%	25.9µM*	?	8.6	2.7%
CCN(CC)C(=O)c1sc2c(c1C)c(=O)n(-c1ccc(Cl)c(Cl)c1)c(=O)n2Cc1ccccc1C#N	-0.4%	-9.6%	/	2.2%	/	-0.9%
COc1cccc2cc(-c3nc(-c4ccccc4)c(C)s3)c(=O)oc12	/	/	3.8%	-4.4%	12.1	/
Cc1ccc(NS(=O)(=O)c2ccc3c(c2)CCN(C(=O)C(F)(F)F)C3)cc1C	/	/	?	1.7%	/	/
CSCCC(NC(=O)c1cccc(S(=O)(=O)N2CCOCC2)c1)c1nc2ccccc2[nH]1 (configuration not stated)	/	-0.4%	-7.4%	5.6%	-5.7	0.0%
CCOC(=O)c1c(C)[nH]c(C(=O)OCC(=O)Nc2ccc(Cl)cn2)c1C	/	0.9%	-7.2%	9.4%	46.4	-0.7%
CCN(c1ccccc1)S(=O)(=O)c1ccc(C(=O)Nc2nnc(COC)o2)cc1	-14.7%	0.4%	23.1µM*	-15.9%	3.0	-1.3%
CN(C)c1ccc(CC(=O)N2CCCC(c3cc(C(=O)Nc4ccc(F)c(Cl)c4)no3)C2)cc1 (configuration not stated)	/	/	/	/	/	3.5%
CNC(=S)N1CCN(c2nc(-c3ccc(Cl)cc3)cs2)CC1	-18.9%	12.6%	18.4µM*	-12.5%	8.6	-0.2%
O=C(NCC1CCCN1S(=O)(=O)c1cccs1)c1ccccc1 (configuration not stated)	/	-5.4%	?	-4.3%	-2.1	-0.6%
CCOC(=O)c1c(C)[nH]c(C(=O)Nc2ccc(NC(C)=O)cc2)c1C	-9.6%	0.8%	8.2µM*	2.2%	15.3	2.1%
O=C(CSc1ccccc1)Nc1ccc(Cl)c(S(=O)(=O)N2CCOCC2)c1	/	-8.0%	23.1µM*	-20.0%	2.6	2.9%
COc1ccc(CCNC(=O)c2ccc(N(C)S(=O)(=O)c3ccc(C)cc3)cc2)cc1	65.9%	1.7%	?	-7.3%	4.9	0.2%

Screening results from PubChem.
